Consider 14 compounds from PubChem BioAssay.

A short description of test [1]: inhibitors of TNFa-induced NFkB p65 translocation, primary screen, imaging, HUVEC, MLSMR starter and 10KST1 sets (AID 438;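 active = inhibition above 20% together with a positive visual image hit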;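 note: compound added about 3h40 before a 20 min TNFalpha stimulation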;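 for inhibition: signal is the nuclear over cytoplasmic p65 intensity ratio per well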). The conditions noted are these: HUVEC TNFa-induced p65 nuclear translocation; cell count: measured here: nuclei count (cytotoxicity indicator), at 2.08 µM; inhibition: at 2 µM, stronger effect = higher value, 0% TNFa-plus-vehicle, 100% no-TNFa wells.
Test [2] is described as follows: inhibitors of mutant huntingtin aggregation, primary screen, imaging, exon1htt(103Q)mCFP cells, high-content imaging (AID 483;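 active = visual image review flags a hit and inhibition of aggregation exceeds 20%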;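 note: compound exposure lasted 3 days before fixation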;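 for nuclei count: percent of the per-plate median nuclei count of sample wells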). Particulars: exon1htt(103Q)mCFP cell line, aggregate imaging, at 2 µM; inhibition of aggregation: stronger effect = higher value; nuclei count: measured here: cell count, toxicity.
The nature of test [3]: inhibitors of E-selectin induction by TNFa, primary screen, imaging, HUVEC, immunofluorescence, MLSMR starter and 10KST1 sets (AID 487;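 active = visually confirmed hit in the image check and inhibition above 20%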;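 for inhibition: signal is fraction of cell area covered by stained E-selectin grains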;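 for nuclei count: 100% = median nuclei count of all wells on the same plate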). Particulars: HUVEC TNFalpha-induced E-selectin immunofluorescence imaging, at 2 µM; inhibition: stronger effect = higher value; nuclei count: measured here: cell number, toxicity.
Test [4] has as its target Voltage-gated potassium channel subunit beta-2 (Rattus norvegicus) (UniProt P62483). Put plainly: KvBeta enzyme negative modulators, primary screen, biochemical, NADPH fluorescence (AID 622;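 active = fluorescence slope higher than the sample average by over 3 SD, cut at about -0.22 in these data, passing the limit was not always enough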;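 note: slope of raw intensity against log time taken from 70 to 1610 s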). Particulars: recombinant KvBeta, 4-cyanobenzaldehyde reduction, at 10 µM, stronger effect = higher value.
Test [5] has the same target. Put plainly: KvBeta positive modulators, primary screen, biochemical, NADPH fluorescence (AID 623;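 active = NADPH fluorescence slope more negative than the mean of all samples by about 3 SD, 99.7% confidence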;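 note: fluorescence intensity change per second fitted from 20 to 320 s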). Particulars: Recombinant KvBeta, NADPH fluorescence decrease slope, 10 min; at 10 µM; stronger effect = lower value.
Test [6] deals with Alpha-2C adrenergic receptor (Homo sapiens) (UniProt P18825). Nature of the test: modulators of alpha2C/GIRK thallium flux, primary screen, cell-based, HEK293 alpha2C/GIRK1/2 (AID 624;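 active = fluorescence slope after compound addition differing from the mean of all screened samples at 99.7% confidence, in either direction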;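 note: slope of fluorescence ratio to pre-addition baseline per second over 15 to 24 s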). Particulars: thallium flux BTC fluorescence, at 10 µM, actives lie on both sides.
Alpha-2C adrenergic receptor (Homo sapiens), sequence (P18825 whole entry, looked up): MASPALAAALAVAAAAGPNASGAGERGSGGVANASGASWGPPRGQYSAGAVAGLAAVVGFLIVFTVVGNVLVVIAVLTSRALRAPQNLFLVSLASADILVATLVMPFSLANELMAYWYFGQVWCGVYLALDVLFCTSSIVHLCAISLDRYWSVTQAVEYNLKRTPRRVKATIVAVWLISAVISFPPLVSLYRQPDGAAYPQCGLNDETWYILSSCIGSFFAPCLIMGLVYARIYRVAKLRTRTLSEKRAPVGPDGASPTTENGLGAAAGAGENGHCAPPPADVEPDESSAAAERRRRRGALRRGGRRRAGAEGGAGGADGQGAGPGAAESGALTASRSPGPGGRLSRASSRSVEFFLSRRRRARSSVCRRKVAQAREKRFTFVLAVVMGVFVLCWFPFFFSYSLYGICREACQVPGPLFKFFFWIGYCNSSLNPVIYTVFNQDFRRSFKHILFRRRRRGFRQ
The nature of test [7]: inhibitors of Sendai virus-induced IRF3 signaling, primary screen, TLR/RLR signaling modifier project, cell-based, Sendai virus stimulus, luciferase, 10K MLSCN set (AID 602276;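 active = inhibition at or above 50% at 10 µM; inactive = inhibition below 50%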;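 note: firefly luciferase from ISG56 promoter only with Renilla not read in this screen; 0% = Sendai virus plus DMSO and 100% = medium plus DMSO without virus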). The conditions noted are these: HEK293 RL24 IRF3 luciferase reporter, at 10 µM, stronger effect = higher value. (In general: A reporter such as luciferase makes a cellular process visible.)
Test [8] is described as follows: inhibitors of poly I:C-induced TLR3 signaling, primary screen, cell-based, poly I:C stimulus, luciferase, 10K MLSCN set (AID 602277). Particulars: HEK293-TLR3 RL24 IRF3 luciferase reporter, at 10 µM, stronger effect = higher value.

Calls of active or inactive are those of the source.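 Rule for the calls, unless noted: active = inhibition of the reporter signal at or above 50%; inactive = inhibition below 50%.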

Voltage-gated potassium channel subunit beta-2 (Rattus norvegicus), sequence (P62483 whole entry, looked up): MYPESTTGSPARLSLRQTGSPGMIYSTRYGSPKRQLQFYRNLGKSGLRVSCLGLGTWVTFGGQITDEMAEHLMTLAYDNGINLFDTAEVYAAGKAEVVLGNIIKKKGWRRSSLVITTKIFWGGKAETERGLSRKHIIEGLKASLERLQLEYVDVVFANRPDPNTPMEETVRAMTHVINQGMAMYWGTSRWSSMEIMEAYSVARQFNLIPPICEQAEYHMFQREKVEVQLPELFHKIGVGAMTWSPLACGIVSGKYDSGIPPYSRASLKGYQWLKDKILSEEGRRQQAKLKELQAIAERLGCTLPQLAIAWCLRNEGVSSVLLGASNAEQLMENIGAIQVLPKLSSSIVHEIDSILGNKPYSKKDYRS

In general, inhibition refers to the change of the read-out against control, counted positive when it falls. For the compound `Cc1ccc(-c2nc3cc(NC(=O)C(C)C)ccc3o2)cc1C`, the cell count in test [1] stood at 709. Besides, the inhibition in test [1] was -5% (inactive); in test [3] it was -160% (inactive); in test [7] it was 19.2% (inactive); in test [8] it was 12.7% (inactive). The inhibition of aggregation in test [2] is -7.4% (inactive). Besides, the nuclei count in test [2] is 99.3%; in test [3] it was 122%. The fluorescence slope in test [4] was -0.453 (inactive). In addition, the NADPH fluorescence slope in test [5] was 2.2e-05 (inactive). The slope in test [6] was 0.00605 (inactive).
Turning to `CCOC(=O)N1CCN(CC(O)COc2ccccc2C(C)CC)CC1` (centres undefined), in test [1], the cell count came out at 631. Also, the inhibition in test [1] was -12.4% (inactive); in test [3], -35.9% (inactive); in test [7] it was 10.8% (inactive); in test [8] it was 35.4% (inactive). For the same compound, the inhibition of aggregation in test [2] was 0.6% (inactive). Besides, the nuclei count turned out to be 100% in test [2] and 122% in test [3]. Further, the fluorescence slope in test [4] is -0.612 (inactive). For the same compound, the NADPH fluorescence slope in test [5] was -1.6e-05 (inactive). The slope in test [6] was 0.00663 (inactive).
Take `CNC(=O)CN(c1ccc(C(C)C)cc1)S(C)(=O)=O`: the cell count in test [1] was determined as 372. The inhibition in test [1] was -0.8% (inactive); in test [3] it was 24.1% (inactive); in test [7], 11% (inactive); in test [8], 35.7% (inactive). The inhibition of aggregation in test [2] is -4.8% (inactive). For the same compound, the nuclei count in test [2] and in test [3] was 114% each time. The fluorescence slope in test [4] is -0.397 (inactive). Also, the NADPH fluorescence slope in test [5] is 1.3e-05 (inactive). For the same compound, the slope in test [6] is 0.00372 (inactive).
In the case of `O=C(CN(C(=O)CCC(=O)Nc1nccs1)c1ccccc1F)NCC1CCCO1` (centres undefined), the cell count in test [1] is 343. In addition, the inhibition is -0.8% (inactive) in test [1], -19.4% (inactive) in test [3], 8.97% (inactive) in test [7] and 15.4% (inactive) in test [8]. Also, in test [2], the inhibition of aggregation is 6% (inactive). Moreover, the nuclei count in test [2] turned out to be 87.3%; in test [3], 124%. Besides, the fluorescence slope in test [4] is -0.609 (inactive). Moreover, the NADPH fluorescence slope in test [5] is -1.3e-06 (inactive). In addition, in test [6], the slope is 0.00439 (inactive).
With `Cc1cc(C)nc(SCc2csc(N)n2)n1`, the cell count in test [1] amounted to 338. Further, the inhibition in test [1] is -3.6% (inactive); in test [3], -56.8% (inactive); in test [7], -0.264% (inactive); in test [8], -2.76% (inactive). Also, the inhibition of aggregation in test [2] was -3.1% (inactive). The values for the nuclei count in test [2] and in test [3] were 81.8% and 100%, respectively. Moreover, the fluorescence slope in test [4] is -0.347 (inactive). In addition, the NADPH fluorescence slope in test [5] was -4.2e-05 (inactive). Besides, the slope in test [6] was 0.00565 (inactive).
For the compound `COc1c(Br)cc2c(C)c(C(=O)O)oc2c1Br`, the cell count in test [1] is 472. The inhibition in test [1] is 3.5% (inactive); in test [3] it was -26.9% (inactive); in test [7], 9.89% (inactive); in test [8], 18.8% (inactive). The inhibition of aggregation in test [2] was -9.2% (inactive). Besides, the values for the nuclei count in test [2] and in test [3] were 95.6% and 112%, respectively. For the same compound, the fluorescence slope in test [4] is -0.443 (inactive). Moreover, the NADPH fluorescence slope in test [5] is -0.000118 (inactive). In addition, in test [6], the slope is 0.00602 (inactive).
Regarding `CCOc1ccccc1OCC(=O)Nc1nnc(COC)s1`, in test [1], the cell count is 437. In addition, the inhibition was 2.9% (inactive) in test [1], 56.9% (inactive) in test [3], -15.3% (inactive) in test [7] and -12.6% (inactive) in test [8]. In addition, in test [2], the inhibition of aggregation was -3.9% (inactive). The nuclei count in test [2] was determined as 106%; in test [3] it was 115%. Besides, the fluorescence slope in test [4] is -0.59 (inactive). Further, the NADPH fluorescence slope in test [5] is -3.4e-05 (inactive). The slope in test [6] was 0.00402 (inactive).
Consider `COc1ccc2c(c1)C(=O)N(c1ccccc1OC)C(=O)C2`, for which the cell count in test [1] was 320. For the same compound, the inhibition in test [1] is -3.9% (inactive); in test [3], -22% (inactive); in test [7], 14.7% (inactive); in test [8], 10.2% (inactive). For the same compound, the inhibition of aggregation in test [2] was -3.2% (inactive). Besides, the figures for the nuclei count in test [2] and in test [3] were 80.8% and 110%, respectively. For the same compound, the fluorescence slope in test [4] was -0.401 (inactive). The NADPH fluorescence slope in test [5] is -3.7e-05 (inactive). Moreover, the slope in test [6] was 0.0052 (inactive).
As for `O=C(OCN1C(=O)c2ccccc2C1=O)C1CCCCC1`, the cell count in test [1] turned out to be 391. In addition, the inhibition in test [1] is 3.5% (inactive); in test [3] it was -43.8% (inactive); in test [7], 6.81% (inactive); in test [8], 12.4% (inactive). Besides, in test [2], the inhibition of aggregation was 3.5% (inactive). In addition, the results for the nuclei count in test [2] and in test [3] were 95.3% and 113%, respectively. In addition, in test [4], the fluorescence slope is -0.348 (inactive). For the same compound, in test [5], the NADPH fluorescence slope was -5e-05 (inactive). For the same compound, in test [6], the slope was 0.00442 (inactive).
For `C=CCNS(=O)(=O)c1ccc2nsnc2c1`, the cell count in test [1] was 383. Also, the inhibition in test [1] was 2.2% (inactive); in test [3], -33.6% (inactive); in test [7], -4.18% (inactive); in test [8], -2.28% (inactive). For the same compound, the inhibition of aggregation in test [2] is 6.3% (inactive). Further, the nuclei count in test [2] came out at 89.1%; in test [3], 121%. The fluorescence slope in test [4] was -0.508 (inactive). In addition, the NADPH fluorescence slope in test [5] was -3.2e-05 (inactive). Moreover, the slope in test [6] is 0.0046 (inactive).
On to `COc1ccc(N2C(N)=C(C#N)C(c3cccnc3)C3=C2CC(C)(C)CC3=O)cc1` (centres undefined), for which the cell count in test [1] is 446. For the same compound, the inhibition was -7.5% (inactive) in test [1], -1.3% (inactive) in test [3], 37.2% (inactive) in test [7] and 38.7% (inactive) in test [8]. Moreover, in test [2], the inhibition of aggregation was -1.2% (inactive). The values for the nuclei count in test [2] and in test [3] were 97.7% and 104%, respectively. The fluorescence slope in test [4] was -0.461 (inactive). In test [5], the NADPH fluorescence slope was -0.000329 (inactive). In addition, the slope in test [6] is 0.00535 (inactive).
With `CC(=O)c1ccc(NC(=O)C2CCN(S(=O)(=O)c3cccc4cccnc34)CC2)cc1`, the cell count in test [1] amounted to 591. The inhibition in test [1] was 8.3% (inactive); in test [3], -11.2% (inactive); in test [7] it was 14.2% (inactive); in test [8] it was 32.1% (inactive). Moreover, the inhibition of aggregation in test [2] is -7.6% (inactive). For the same compound, the nuclei count came out at 102% in test [2] and 115% in test [3]. Besides, the fluorescence slope in test [4] was -0.559 (inactive). The NADPH fluorescence slope in test [5] was -1.3e-05 (inactive). Also, the slope in test [6] was 0.0063 (inactive).
For the compound `CCOC(=O)C1=C(C)N(C)C(=O)NC1c1ccccc1OC` (centres undefined), the cell count in test [1] is 692. The inhibition in test [1] is -11.4% (inactive); in test [3], 50.2% (inactive); in test [7] it was 16.2% (inactive); in test [8], 33.7% (inactive). In addition, in test [2], the inhibition of aggregation was -20.9% (inactive). In addition, the nuclei count was 92.6% in test [2] and 93.2% in test [3]. In addition, in test [4], the fluorescence slope was -0.4 (inactive). Moreover, the NADPH fluorescence slope in test [5] was -1.2e-05 (inactive). The slope in test [6] was 0.00553 (inactive).
Turning to `CCc1nc2sc3ccccc3c(=O)c2c(=O)n1Cc1ccco1`, the cell count in test [1] stood at 577. The inhibition in test [1] was 14.3% (inactive); in test [3], 4.8% (inactive); in test [7], -14.6% (inactive); in test [8] it was -14.8% (inactive). Also, the inhibition of aggregation in test [2] was -3.1% (inactive). Further, the nuclei count in test [2] was determined as 87.2%; in test [3], 112%. For the same compound, the fluorescence slope in test [4] is -0.568 (inactive). Besides, the NADPH fluorescence slope in test [5] was -3.8e-05 (inactive). Moreover, the slope in test [6] is 0.00576 (inactive).
